Experimental data from PubChem BioAssay (NCI).
About 79,000 compounds went through this panel and 15% of them were active in at least one assay; those are over-represented in the sample as a whole. The source made the active and inactive calls. No stated cut-off is given here; in the data, active means growth inhibition above about 70%; inactive means the rest.

Columns and labels:
[1] = NCI Yeast Anticancer Drug Screen. Data for the rad52 strain (AID 147);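 further: 0% = growth of vehicle-treated control cultures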; conditions: S. cerevisiae rad52 mutant growth inhibition, hits give high values
Method in brief: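 Vehicle-treated cultures served as the reference for growth inhibition of compound-exposed yeast bearing a DNA repair mutation.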

[2] = NCI Yeast Anticancer Drug Screen. Data for the wt1 strain (AID 149);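 further: 0% = growth of vehicle-treated wt1 cultures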; conditions: S. cerevisiae wt1 strain (SPY 50644) growth inhibition, hits give high values
Method in brief: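 wt1 yeast, compound-treated; % growth inhibition vs vehicle control.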

[3] = NCI Yeast Anticancer Drug Screen. Data for the rad50EPP+ strain (AID 151);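 further: 0% = growth of vehicle-treated control cultures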; conditions: S. cerevisiae rad50 mutant strain, hits give high values
Method in brief: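 In this screen, rad50EPP+ yeast were exposed to compounds. Growth inhibition was scored against vehicle-treated controls.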

[4] = NCI Yeast Anticancer Drug Screen. Data for the mgt1 strain (AID 153); conditions: S. cerevisiae mgt1 mutant growth inhibition, hits give high values
Method in brief: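 mgt1 strain exposed; growth vs vehicle control recorded as inhibition.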

[5] = NCI Yeast Anticancer Drug Screen. Data for the rad50 strain (AID 155);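 further: 0% = growth of vehicle-only cultures of the same strain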; conditions: S. cerevisiae rad50 strain growth inhibition, hits give high values
Method in brief: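 Genetically altered yeast (DNA repair pathway); compound treatment; growth inhibition vs vehicle ctrl.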

[6] = NCI Yeast Anticancer Drug Screen. Data for the mec2-1 strain (AID 157); conditions: S. cerevisiae mec2-1 strain, hits give high values
Method in brief: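 Vehicle-treated cultures served as reference for growth inhibition of compound-exposed mec2-1 yeast.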

[7] = NCI Yeast Anticancer Drug Screen. Data for the rad14 strain (AID 159);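 further: 0% = growth of vehicle-treated control cultures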; conditions: S. cerevisiae rad14 strain growth inhibition, hits give high values
Method in brief: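 Test compounds were applied to a repair-deficient yeast strain. Its growth was then compared with that of cultures given vehicle alone, and inhibition was expressed relative to those controls.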

[8] = NCI Yeast Anticancer Drug Screen. Data for the CLN2oe strain (AID 163);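 further: 0% = growth of vehicle-only control cultures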; conditions: S. cerevisiae CLN2oe strain, hits give high values
Method in brief: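 Inhibition relative to vehicle-treated yeast is reported. Cells: strain with genetic alteration in cell-cycle control, grown with compound.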

[9] = NCI Yeast Anticancer Drug Screen. Data for the cln2 rad14 strain (AID 165);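 further: 0% = growth equal to vehicle treated cultures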; conditions: S. cerevisiae cln2 rad14 strain, hits give high values
Method in brief: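 Each compound was tested on cln2 rad14 yeast. Inhibition of growth was calculated against vehicle-exposed controls.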

[10] = NCI Yeast Anticancer Drug Screen. Data for the bub3 strain (AID 167); conditions: S. cerevisiae bub3 mutant strain, hits give high values
Method in brief: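 Yeast carrying a defined mutation is treated with each compound, and growth is compared with that of vehicle-exposed cells to give inhibition.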

[11] = NCI Yeast Anticancer Drug Screen. Data for the wt2 strain (AID 169);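 further: 0% = growth of vehicle-treated yeast cultures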; conditions: S. cerevisiae wt2 strain growth inhibition, hits give high values
Method in brief: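 Inhibition of yeast growth was determined after compound treatment, normalised to controls receiving only vehicle.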

[12] = NCI Yeast Anticancer Drug Screen. Data for the mlh1 strain (AID 171);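 further: 0% = growth of vehicle-treated control cultures of the same strain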; conditions: S. cerevisiae mlh1 strain growth inhibition, hits give high values
Method in brief: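 Vehicle-normalised growth inhibition of a repair- or checkpoint-altered yeast strain following compound treatment.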

[13] = NCI Yeast Anticancer Drug Screen. Data for the sgs1 strain (AID 173);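 further: 0% = growth of vehicle-only control cultures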; conditions: S. cerevisiae sgs1 mutant, hits give high values
Method in brief: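 Screen format: yeast with repair or checkpoint alterations, compound exposure, growth read relative to vehicle.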

[14] = NCI Yeast Anticancer Drug Screen. Data for the mlh1 rad18 strain (AID 175); conditions: S. cerevisiae mlh1 rad18 strain growth inhibition, hits give high values
Method in brief: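 Vehicle-treated cultures served as the reference for growth inhibition in a yeast strain carrying DNA damage repair alterations exposed to each compound.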

[15] = NCI Yeast Anticancer Drug Screen. Data for the rad18 strain (AID 177); conditions: S. cerevisiae rad18 mutant growth inhibition, hits give high values
Method in brief: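 Test articles were incubated with altered yeast defective in DNA damage repair. Results are given as inhibition of growth versus vehicle.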

[16] = at 5.0 µM (retest, dose inferred, filed as 0.5)
[17] = at 50.0 µM (retest, dose inferred, filed as 5.0)

Measured: growth inhibition

C=CC(C)(O)CCC1C(=C)C(O)CC2C(C)(C)CCCC12C (stereo not given)
inactive: [1]; at 1.2 µM 27% | [1]; at 3.7 µM 26% | [1]; at 11.0 µM 27% | [1]; at 33.0 µM 54% | [2]; at 1.2 µM -26% | [2]; at 3.7 µM -10% | [2]; at 11.0 µM -17% | [2]; at 33.0 µM -11% | [2]; at 100.0 µM 69% | [3]; at 1.2 µM 4% | [3]; at 3.7 µM -6% | [3]; at 11.0 µM 12% | [3]; at 33.0 µM 0% | [3]; at 100.0 µM -40% | [4]; at 1.2 µM -4% | [4]; at 3.7 µM -16% | [4]; at 11.0 µM -24% | [4]; at 33.0 µM 14% | [4]; at 100.0 µM 66% | [5]; at 1.2 µM 15% | [5]; at 3.7 µM 19% | [5]; [16] 36% | [5]; at 11.0 µM 19% | [5]; at 33.0 µM 61% | [5]; [17] 43% | [5]; at 50.0 µM 63.6% | [6]; at 1.2 µM -3% | [6]; at 3.7 µM 9% | [6]; [16] 48% | [6]; at 11.0 µM -10% | [6]; at 33.0 µM 4% | [6]; [17] 52% | [6]; at 50.0 µM 44.5% | [6]; at 100.0 µM 50% | [7]; at 1.2 µM -7% | [7]; at 3.7 µM -20% | [7]; at 11.0 µM -18% | [7]; at 33.0 µM 40% | [8]; at 1.2 µM -8% | [8]; at 3.7 µM -34% | [8]; at 11.0 µM -8% | [8]; at 33.0 µM -16% | [8]; at 100.0 µM 28% | [9]; [16] 50% | [9]; [17] 66% | [9]; at 50.0 µM 16.7% | [10]; at 1.2 µM -4% | [10]; at 3.7 µM 7% | [10]; [16] 19% | [10]; at 11.0 µM 1% | [10]; at 33.0 µM 31% | [10]; at 100.0 µM 69% | [11]; at 1.2 µM -2% | [11]; at 3.7 µM -12% | [11]; at 11.0 µM -13% | [11]; at 33.0 µM 28% | [11]; at 100.0 µM 69% | [12]; at 1.2 µM -4% | [12]; at 3.7 µM -12% | [12]; at 11.0 µM -17% | [12]; at 33.0 µM 9% | [12]; at 100.0 µM 42% | [13]; at 1.2 µM 11% | [13]; at 3.7 µM 23% | [13]; at 11.0 µM 20% | [13]; at 33.0 µM 53% | [14]; [16] 23% | [14]; [17] 45% | [14]; at 50.0 µM 63.9% | [15]; at 1.2 µM -14% | [15]; at 3.7 µM -19% | [15]; at 11.0 µM -15% | [15]; at 33.0 µM 49%
active: [1]; at 100.0 µM 72% | [5]; at 100.0 µM 84% | [7]; at 100.0 µM 80% | [10]; [17] 80% | [10]; at 50.0 µM 73% | [13]; at 100.0 µM 72% | [15]; at 100.0 µM 80%
